PNC assembly inh: inhibitors of perinucleolar compartment assembly; activity change (PNC), negative = inhibition, % at 10 µM; PC3M PTB-GFP, PNC prevalence imaging, 16 h; stronger effect = lower value; 140,000 compounds, 3.1% hits;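 active = readout at or below -70, meaning at least 70% loss of cells showing the perinucleolar compartment, a nuclear body marking cancer cells; inconclusive = readout between -30 and a set limit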;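 also: plate controls were DMSO wells for no effect and camptothecin positive control wells for full effect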
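PC3M cells stably expressing PTB-GFP, 750–1000 cells/well, treated 16 h at 37 °C with compound (23 nl of library stock), in duplicate. After paraformaldehyde fixation and Hoechst stain, imaged at 20x; PNC prevalence scored by image analysis.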
ALOX12 inhib: 12-hLO (ALOX12) enzyme inhibition | P18054 | purified 12-hLO, xylenol orange hydroperoxide absorbance | Potency, µM (top dose mostly 57.1 µM), for the others: at the highest dose activity change, negative = inhibition, actives largely listed as inhibitors | 150,000 compounds, 0.12% hits | AID 1452; also: potency is read from the fitted curve at half-maximal effect; nearly all actives have a fitted effect of over 55% in size
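Hydroperoxide formation by human 12-lipoxygenase from 40 uM arachidonic acid was followed colorimetrically via ferric-xylenol orange complex, using the 573/405 nm absorbance ratio. Enzyme concentration was 150 nM, with 30 min reaction at room temperature.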
ALDH1A1 block: blocks purified human ALDH1A1 activity. P00352. Purified ALDH1A1, NADH fluorescence, propionaldehyde substrate. Potency, µM (doses to about 75.3 µM), inactives show top-dose activity, negative = inhibition, usual class: inhibitors. 220,000 compounds, 7.3% hits. AID 1030; active = well fitted inhibition curve with a large enough effect, not every such curve was filed as active; inconclusive = small, poorly fitted or top-dose-only effect, or another doubt; inactive = no such curve, though single readings can be large or run the other way;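 also: potency is read from the fitted curve at half-maximal effect; plate controls were no enzyme wells and a reference inhibitor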
GLA inh pH 4.5: blocks human alpha-galactosidase A at pH 4.5; activity change, negative = inhibition, % at 105 µM; 230,000 tested, under 10 active; purified enzyme, 4-MU-alpha-Gal fluorescence, pH 4.5; AID 1467;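 also: 0% = full activity with enzyme and -100% = basal without enzyme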
Target sequence (P06280 whole entry, looked up): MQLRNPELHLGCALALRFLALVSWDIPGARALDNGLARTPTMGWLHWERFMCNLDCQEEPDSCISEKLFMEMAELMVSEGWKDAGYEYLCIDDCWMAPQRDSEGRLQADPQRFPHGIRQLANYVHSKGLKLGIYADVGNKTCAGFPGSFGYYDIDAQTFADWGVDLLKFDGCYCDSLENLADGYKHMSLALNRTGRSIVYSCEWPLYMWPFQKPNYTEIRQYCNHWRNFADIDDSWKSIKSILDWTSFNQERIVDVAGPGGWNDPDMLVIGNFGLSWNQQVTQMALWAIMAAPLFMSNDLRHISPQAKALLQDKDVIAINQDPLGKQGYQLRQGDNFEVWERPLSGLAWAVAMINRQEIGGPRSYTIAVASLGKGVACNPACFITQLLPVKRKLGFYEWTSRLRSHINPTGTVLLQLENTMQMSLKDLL
aGal spleen mod: inhibitors or activators of human alpha-galactosidase in spleen homogenate | Potency, µM (top dose mostly 80 µM), inactives show at the highest dose activity change, negative = inhibition, actives largely listed as inhibitors | AID 2107 | human spleen homogenate, 4MU-alpha-Gal fluorescence, 40 min | P06280 | 240,000 compounds, 0.008% hits;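 also: potency is read from the fitted curve at half-maximal effect; 0% = enzyme with vehicle and -100% = no enzyme basal signal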
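Inhibition or activation of alpha-galactosidase in human spleen homogenate is scored by 4-MU fluorescence after 40 min at 37C, pH 5.0, with 1 mM substrate. AC50s come from concentration-response fitted to the Hill equation.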
HPGD inh: HPGD (human) dehydrogenase inhibition | purified HPGD, NADH fluorescence kinetic, PGE2 substrate | Potency, µM, inactives show at the highest dose activity change, negative = inhibition, most hits filed as inhibitors | 150,000 compounds, 4.3% hits; active = well fitted inhibition curve with a large enough effect, not every such curve was filed as active; inconclusive = small, poorly fitted or top-dose-only effect, or another doubt; inactive = no such curve, though single readings can be large or run the other way; also: potency is read from the fitted curve at half-maximal effect
Target sequence (P15428 whole entry, looked up): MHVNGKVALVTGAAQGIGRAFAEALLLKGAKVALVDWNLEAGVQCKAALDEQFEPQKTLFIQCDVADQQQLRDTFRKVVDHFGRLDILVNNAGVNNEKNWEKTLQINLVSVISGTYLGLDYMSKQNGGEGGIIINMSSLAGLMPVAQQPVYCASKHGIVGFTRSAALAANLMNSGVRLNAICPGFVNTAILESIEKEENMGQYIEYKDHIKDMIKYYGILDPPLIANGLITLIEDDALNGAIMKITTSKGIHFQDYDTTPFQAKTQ
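20 nM HPGD preincubated 15 min at room temperature with compound in 50 mM Tris-HCl pH 8, 0.01% Tween 20. Started with 1 mM NAD+ and 30 uM prostaglandin E2; NADH fluorescence (360/450 nm) read 5 times over 30-s intervals, last minus first.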
Starred values were filed as active, the others as inactive; ? = inconclusive; . = no result given; [ ] = dose if it differs, or a comment. Shown are actives, neighbours in structure and some others; about 10% of the full set was active somewhere. Unless noted, calls follow the shape of the dose curve; as a rule, active = well fitted curve in the direction sought with a large enough effect; inconclusive = small, poorly fitted or top-dose-only effect, or another doubt; inactive = no such curve, though single readings can be large; an effect the other way counts as inactive or inconclusive. Unless noted, % is scaled to controls: 0 for no effect and ±100 for the full control effect.

SMILES | PNC assembly inh | ALOX12 inhib | ALDH1A1 block | GLA inh pH 4.5 | aGal spleen mod | HPGD inh
Cc1nnc(SC(C)C(=O)NCC2CCCO2)n1-c1ccccc1 (stereo not given) | ? | 3% | ? | -4 | -3% | -7%
CN1CCN(C(=O)c2ccc(CN3CCOCC3)cc2)CC1 | -93* | 7% | -6% | -3 | 1% | -20%
CCCc1nnc(SCc2ccc(OC)cc2)n1N | 29 | 5% | 4% | -9 | 13% | 18µM*
COc1ccc(-c2nnc3sc(-c4ccccn4)nn23)cc1 | 4 | -4% | -3% | 7 | -1% | -17%
O=C(NC(=S)Nc1cccc(Cl)c1N1CCCC1)c1ccc(-c2cccc([N+](=O)[O-])c2)o1 | -3 | -2% | 28µM* | -13 | 10% | -24%
NC(=O)c1nnn(-c2nonc2N)c1-c1ccc([N+](=O)[O-])cc1 | . | . | 5% | -3 | 1% | .
Cc1cccc(Nc2nc3c(S(=O)(=O)c4ccccc4)nnn3c3ccccc23)c1 | -90* | -5% | ? | -4 | 0% | ?
Cc1c(C(=O)N2CCN(c3ccccn3)CC2)oc2ccccc12 | 37 | -12% | 14µM* | 4 | 4% | -21%
CC(C)=C1C(=O)NN(c2ccc(C)c(Cl)c2)C1=O | -18 | -27% | 10% | -1 | -1% | 16µM*
CC1(C)C(c2ccccc2)=[N+]([O-])CN1O | 2 | -2% | 7.9µM* | -1 | -2% | -3%
CN(c1ccccc1C(=O)NCc1ccco1)S(C)(=O)=O | ? | 0% | 3% | 0 | -3% | -6%
O=C(c1cc2cc(Br)ccc2o1)N1CCCCC1 | . | . | 22µM* | 0 | 6% | .
O=C(O)c1ccccc1NS(=O)(=O)c1ccc(NNC(=S)Nc2ccc(OC(F)F)cc2)c([N+](=O)[O-])c1 | . | . | 3.5µM* | -27 | -3% | .
CCCCN1C(=O)C2(NNc3ccccc3O2)c2ccccc21 (stereo not given) | ? | ? | 0.28µM* | -7 | -6% | 32µM*
CC1CC1C(=O)Nc1nc(-c2ccccc2)cs1 (stereo not given) | 38 | -2% | 10µM* | -3 | -2% | -20%
CNc1cc([N+](=O)[O-])ccc1N/C=C/C(=O)c1ccc2c(c1)OCO2 | -118* | -3% | 13µM* | -9 | 4% | -16%
COc1ccc(-c2nc3ccccc3c(=O)n2CCCn2ccnc2)cc1 | ? | 0% | 14µM* | -8 | -9% | -16%
CS(=O)(=O)N1CCN(c2ccc([N+](=O)[O-])cc2F)CC1 | . | . | 3.2µM* | -3 | 1% | .
CCCC(O)(CCN1CCCCC1)c1ccc(OCC)cc1 (stereo not given) | 10 | 6% | 0.89µM* | 0 | -3% | -2%
CC(=O)N1[C@H](Cc2ccccc2)C=C[C@]1(C)C(=O)NCc1ccccn1 | 16 | -2% | -5% | 1 | -7% | -1%
CCOC(=O)c1c(NC(=S)Nc2ccccc2)sc2c1CCCCC2 | ? | ? | ? | 1 | 1% | -11%
CN1CCN(c2cc(-c3ccccc3Cl)ncn2)CC1 | . | . | -2% | . | 4% | .
CCCC[C@@H]1CCCO[C@@](C(=O)NCc2cc(C)n(C)n2)(C(F)(F)F)C1 | . | . | . | . | 13% | .
CCOc1ccc(CCNC(=O)CSc2cc(=O)n(CC)c3ccccc23)cc1OCC | 16 | -1% | 0% | -1 | -5% | -6%
CCCCn1c(N)c(N(CC)C(=O)C(c2ccccc2)c2ccccc2)c(=O)[nH]c1=O | . | . | 10% | 6 | 7% | .
SMILES | PNC assembly inh | ALOX12 inhib | ALDH1A1 block | GLA inh pH 4.5 | aGal spleen mod | HPGD inh
COc1cccc(-c2c[nH]c(=O)[nH]c2=O)c1 | . | . | ? | 0 | -5% | .
CCN(CC)c1ccc(/C=N/NS(=O)(=O)c2cccc([N+](=O)[O-])c2)cc1 | -14 | -4% | 3.5µM* | -5 | -5% | -24%
CCOC(=O)c1sc(NC(=O)CSc2nnnn2-c2ccccc2)nc1C | 8 | 2% | ? | -5 | 8% | -8%
O=S(=O)(Cc1ccccc1)N1CCCCC1 | 23 | -6% | -4% | -1 | 1% | 32µM*
CCOc1cc(NC2CS(=O)(=O)CC2O)c(OCC)cc1NC(=O)c1ccccc1 (stereo not given) | 78 | -25% | 13µM* | -1 | 1% | -13%
Cc1cc2cc(CNC(=O)NC3CCCCC3)ccc2[nH]1 | 51 | -5% | -8% | -10 | -19% | ?
COc1ccccc1CNC(=S)Nc1ccc2nc(N3CCN(C)CC3)cc(C)c2c1 | . | . | -18% | -8 | 8% | .
C=CCn1c(SCC(=O)c2[nH]c(C)c(C(=O)OCC)c2C)nc2scc(-c3ccc(OC)cc3)c2c1=O | 19 | -1% | -9% | 6 | 4% | -5%
CN(Cc1ccco1)c1ncnc2ccc(-c3cccc(C#N)c3)cc12 | . | 2% | ? | 3 | 10% | ?
N#C/C(=C1/CCCCCN1)c1nc2ccccc2[nH]1 | -18 | -3% | 8.9µM* | -11 | -2% | -26%
CC(Oc1ccc(Cl)cc1)C(=O)N/N=C/c1ccsc1 (stereo not given) | -12 | -6% | ? | 7 | 17% | -8%
CNC(=S)N(Cc1ccc2c(c1)OCO2)C1CC(=O)N(c2ccccc2)C1=O (stereo not given) | ? | -2% | -2% | -4 | 10% | -6%
COc1ccc(CCNC(=O)C2CCN(Cc3nc(-c4cccc(Cl)c4)oc3C)CC2)cc1OC | -83* | -2% | -4% | -14 | -2% | -6%
COC(=O)N1CCC2(CCCN(Cc3nccs3)C2)CC1 | . | 0% | -2% | . | 8% | -2%
CN(CC(=O)N1CCCCC1)S(=O)(=O)c1cccc2cccnc12 | 13 | -3% | ? | 3 | 0% | 16µM*
Cc1ccc(S(=O)(=O)NCc2ccc(C(=O)N3CCN(Cc4ccccc4)CC3)cc2)cc1 | -21 | -3% | 11µM* | 1 | -2% | -2%
O=S(=O)(c1ccccc1)N1CCN(C2CCCCCCC2)CC1 | -7 | -1% | ? | -10 | -5% | -10%
COC(=O)c1ccc(C(NC(=O)OCc2ccccc2)/C(=C/[C@@H](C)C(=O)N[C@@H](CO)Cc2ccccc2)c2cccnc2)cc1 (stereo not given in full) | . | -5% | -3% | -9 | -13% | -7%
O=C(CSc1nnc(CNc2ccccc2)o1)c1ccc2c(c1)OCCO2 | 22 | 0% | 14µM* | -4 | 7% | -10%

Assay outcomes (PubChem)
